# Most compounds without a hit are left out; they make up all but 3.1% or so of the library.
# PLK1 PBD inh – blocks phosphopeptide binding to human PLK1 polo-box domain. Plk1 PBD binding of FITC phosphopeptide, fluorescence polarization. Potency, µM, for the others: max response, negative = inhibition, hits mostly inhibitors. 360,000 tested, 2.8% active. AID 720504; note: potency is the fitted concentration of half-maximal effect; series mostly up to about 57 µM; % is set by controls: 0 for no effect and ±100 for the full control effect; nearly all actives have a fitted effect of over 65% in size
# VDR inhibitor – inhibitors of human vitamin D receptor; P11473; 400,000 tested, 0.93% active; AID 504847; Potency, µM, for inactives: max response, negative = inhibition, actives largely listed as inhibitors; VDR-SRC2-3 peptide fluorescence polarization, 2 h; note: potency is the fitted concentration of half-maximal effect; % is set by controls: 0 for no effect and ±100 for the full control effect
# Target sequence (P11473 whole entry, looked up): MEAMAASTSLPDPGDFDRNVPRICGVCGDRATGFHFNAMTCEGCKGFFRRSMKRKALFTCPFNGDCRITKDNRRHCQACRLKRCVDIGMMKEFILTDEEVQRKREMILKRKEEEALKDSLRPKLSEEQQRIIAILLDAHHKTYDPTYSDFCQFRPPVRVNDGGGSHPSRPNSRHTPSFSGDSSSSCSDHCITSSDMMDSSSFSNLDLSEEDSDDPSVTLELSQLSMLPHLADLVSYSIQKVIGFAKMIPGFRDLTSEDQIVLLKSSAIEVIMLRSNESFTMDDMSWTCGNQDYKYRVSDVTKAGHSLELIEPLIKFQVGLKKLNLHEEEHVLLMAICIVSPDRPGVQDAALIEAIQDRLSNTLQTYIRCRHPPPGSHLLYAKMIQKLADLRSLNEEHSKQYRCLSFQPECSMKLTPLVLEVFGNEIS
#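 After 23 nl compound addition and a short centrifugation, plates sat for 2 hours at ambient temperature; polarization of fluorescence then indicated loss of VDR binding to peptide SRC2-3.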
# TSHR antag – antagonists of human thyroid stimulating hormone receptor; activity change, negative = inhibition, % at 11.5 µM; 330,000 tested, 0.2% active; TSHR-expressing cells, TSH-stimulated cAMP HTRF, 2 h; active compounds read low;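 active = activity change below a set negative limit, meaning inhibition stronger than a set level, cut at about -70% in these data; inconclusive = activity change between two set negative limits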; note: % is set by controls: 0 for no effect and ±100 for the full control effect
#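 Antagonism was scored as loss of TSH-driven cAMP in TSHR cells, stimulated with 4nM TSH (EC80) for 2 hours at 37 deg C and detected by homogeneous HTRF competition immunoassay.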
# PTAP TSG101 blk – blocks PTAP/TSG101 interaction to inhibit HIV-1 budding; 340,000 tested, under 10 active; Fluorescence polarization, FITC-PTAP peptide / Tsg101 binding; Potency, µM (titrated, usually from 115 µM), without a hit: at the top dose activity change, negative = inhibition, usual class: inhibitors; active = well fitted inhibition curve with a large enough effect in the main read-out, with a control signal flat, not every such curve was filed as active; inconclusive = small, poorly fitted or top-dose-only effect, or effect the other way, or a change in a side signal; inactive = no such curve, though single readings can be large or run the other way; note: potency is the fitted concentration of half-maximal effect; % of control where 0% means no effect
#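 Fluorescence anisotropy tracks displacement of a FITC-tagged PTAP peptide (50 nM) from the Tsg101 binding domain (10 uM), following a 20 min room-temperature incubation at pH 7.5.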
# uPA surface inh – cell surface uPA generation inhibition; cell surface uPA generation assay, qHTS; Potency, µM (highest dose often 38.3 µM), inactives show top-dose activity change, negative = inhibition, usual class: inhibitors; 330,000 tested, 0.31% active; AID 540303; active = well fitted inhibition curve with a large enough effect; inconclusive = small, poorly fitted or top-dose-only effect; inactive = no such curve, though single readings can be large or run the other way; tested in mouse RAW 264.7 cells; note: potency is the fitted concentration of half-maximal effect; % is set by controls: 0 for no effect and ±100 for the full control effect; nearly all actives have a fitted effect of over 55% in size
# * = called active by the depositor; ? = inconclusive; . = no result given. Unless noted, calls come from the whole dose curve; as a rule, active = well fitted curve in the direction sought with a large enough effect; inconclusive = small, poorly fitted or top-dose-only effect, or another doubt; inactive = no such curve, though single readings can be large; an effect the other way counts as inactive or inconclusive.
SMILES,PLK1 PBD inh,VDR inhibitor,TSHR antag,PTAP TSG101 blk,uPA surface inh
CCCCc1oc2ccccc2c1C(=O)c1cc(I)c(N(CC)CCOCC)c(I)c1,.,3%,.,.,.
CCOC(=O)N1CCN(C(=O)C[C@@H]2C[C@@]3(C(=O)OC)CC(C)(C)CC=C3N(Cc3ccc4c(c3)OCO4)C2=O)CC1,-6%,.,.,.,.
COc1cc(C(=O)Nc2ccc3[nH]c(=O)sc3c2)cc(OC)c1OC,.,-2%,.,.,.
COc1ccc(NC(=S)Nc2cc(-c3ccccc3)[nH]n2)cc1Cl,21µM*,-30%,-8,-13%,.
Cc1ccc(/C=C/C(=O)OCC(=O)N2CC(=O)Nc3ccccc32)o1,27µM*,-24%,-9,-2%,-3%
CN(C)CCCNCC(=O)c1c(-c2ccccc2)n(C)c2ccccc12,-21%,79µM*,23,-6%,-9%
CNc1ccc(/C=C2\COc3ccccc3C2=O)cc1[N+](=O)[O-],-5%,-9%,7,-2%,-2%
CC(=O)Nc1ccc(NC(=O)CN(c2ccc(C(C)C)cc2)S(=O)(=O)c2ccccc2)cc1,-3%,9%,19,-2%,-18%
CCCOc1ccc(CSc2ncn[nH]2)cc1,2.7µM*,?,-4,0%,1%
CC(C)CN(C(=O)COC(=O)C1c2ccccc2Oc2ccccc21)C1CCS(=O)(=O)C1 (stereo not drawn),-3%,2%,16,-4%,-3%
O=C(O)Cn1nc(-c2ccccc2)cc1-c1ccccc1,21µM*,?,2,-4%,-3%
Cc1coc2c(C)c3oc(=O)c(CC(=O)N4CCCCC4)c(C)c3cc12,.,-3%,.,.,.
COc1ccc(C2=CC(c3ccco3)n3ncnc3N2)cc1 (stereo not drawn),34µM*,11%,6,?,-2%
O=C(CCC1CCCN(C(=O)c2cncs2)C1)NCc1ccc(F)c(F)c1 (stereo not drawn),30µM*,?,10,-5%,-1%
COc1ccc(C(=O)Nc2ccccc2C(=O)N2CCOCC2)cc1Br,27µM*,-8%,-6,0%,2%
Cc1onc(-c2ccccc2)c1C(=O)OCCOc1ccccc1F,27µM*,?,-18,2%,.
Cc1cccc(C)c1-n1ncc(C(=O)NCCN2CCN(C)CC2)c1C1CCN(C(=O)OC(C)(C)C)CC1,.,1%,.,.,.
CC1=Nc2cc(C(=O)N3CCCC3)ccc2Sc2c(C)ccc(C)c21,-3%,-8%,6,-5%,4µM*
O=C1C=CC2(C=C1)O[C@H](Cc1ccccc1)[C@@H](Cc1ccccc1)O2,9.5µM*,14µM*,.,2%,35%
Nc1nnc(CSCc2ccc(Cl)cc2Cl)s1,19µM*,-27%,-17,-10%,-1%
O=c1[nH]c(-c2ccc(-c3cccc(Cl)c3)o2)nc2ccccc12,.,-18%,-12,5%,-21%
O=C(C[n+]1ccc2ccccc2c1)c1cccc2ccccc12,24µM*,-9%,-7,-11%,-5%
CCOC(=O)/C=C/CCC/C=C/C(=O)c1ccccc1,.,8.9µM*,.,.,.
Cc1sc(N)c(C(=O)c2ccccc2)c1C,3.8µM*,?,-7,1%,-2%
Nc1cc(S(=O)(=O)Nc2ccc(Cl)cc2)ccc1N1CCOCC1,5.3µM*,?,-16,-7%,1%
SMILES,PLK1 PBD inh,VDR inhibitor,TSHR antag,PTAP TSG101 blk,uPA surface inh
COCC(=O)Nc1ccc(N2CCOCC2)c(S(=O)(=O)Nc2ccccc2OC)c1,11µM*,?,.,-1%,-11%
CS(=O)(=O)N(Cc1ccccc1)c1ccc(C(=O)N2CCN(c3cccc(Cl)c3)CC2)cc1,2%,0%,-92*,-7%,.
CCOC(=O)c1c(C)n(C)c2ccc(O)c(CN3CCC(C)CC3)c12,-3%,89µM*,-7,-2%,-10%
CCNC(=O)C1CCN(S(=O)(=O)c2ccc(F)cc2)CC1,21µM*,?,0,-7%,2%
CCc1ccccc1NC(=O)Cn1c(=O)n(CCCS(=O)(=O)C2CCCCC2)c(=O)c2ccccc21,.,-8%,.,.,.
N#Cc1cccc(-c2csc(N3CCC(C(N)=O)CC3)n2)c1,.,.,-9,.,.
CCOC(=O)C1CCN(S(=O)(=O)c2ccc3c(c2)CCN3C(=O)C2CCC2)CC1,27µM*,?,6,-4%,0%
COc1ccc(NC(=O)Cn2c(=O)n(-c3cccc(C)c3)c(=O)c3c2c2cc(C)ccc2n3C)cc1OC,.,10%,.,.,.
Cc1ccc(-c2noc(-c3nnn(-c4ccc(Br)cc4F)c3C)n2)cc1,.,20%,.,.,.
Nc1cc(N)nc(SCC(=O)NCc2ccc3c(c2)OCO3)n1,6µM*,?,-9,-5%,-3%
CC1CC1C(=O)OCC(=O)Nc1ccccc1Oc1ccccc1 (stereo not drawn),27µM*,-25%,-3,-5%,2%
Cc1ccc(C)c(NC(=O)CSc2nnc(C)n3c2cc2occc23)c1,.,4%,.,.,.
O=C(Nc1ccccc1-c1ccccc1)c1ccccc1,2%,-14%,-1,0%,-13%
CCOC(=O)COc1ccccc1C1C(C(=O)OC)=C(C)NC2=C1C(=O)c1ccccc12 (stereo not drawn),.,-7%,.,.,.
CN1C(=O)c2ccc(NC(=O)C3CC3)cc2C1=O,4%,25%,-17,1%,-5%
COc1cccc(-n2nnnc2S(C)(=O)=O)c1,7.5µM*,45µM*,-24,-7%,-10%
Cc1cc2nc(C3CCCCC3)c(Cc3ccsc3)n2c(C)c1Br,-8%,.,.,.,.
Cc1ccc(-n2ncc(C(=O)N3CCN(C4CCCCC4)CC3)c2C2CCN(C(=O)OC(C)(C)C)CC2)cc1,.,14%,.,.,.
N#Cc1cccc(-c2nc3cnc(Nc4ccccc4)nc3n(C[C@H]3CCCO3)c2=O)c1,.,-2%,.,.,.
CC(C(Sc1ccccc1N)c1ccccc1)[N+](=O)[O-] (stereo not drawn),1.9µM*,18µM*,5,0%,11µM*
CCOC(=O)c1c(NC(=O)C2c3ccccc3Oc3ccccc32)sc(C(=O)N(CC)CC)c1C,?,71µM*,-17,0%,-10%
O=C1C=CC(=Nc2ccc3c(c2)Cc2cc(F)ccc2-3)O1,?,56µM*,.,-3%,?
COc1ccccc1NC(=O)c1ccc(NC(=O)CSc2n[nH]c(N)n2)cc1,30µM*,-18%,-12,-5%,15%

# Screening data: PubChem, National Center for Advancing Translational Sciences (NCATS)
